Data on 17 compounds can be found in PubChem BioAssay (NCATS).

Results filed as inconclusive are left out. Active and inactive are the calls of the source. Unless noted, the call rests on the fitted dose curve; in most records, active means well fitted curve in the direction sought with a large enough effect; inconclusive means small, poorly fitted or top-dose-only effect, or another doubt; inactive means no such curve, though single readings can be large; an effect the other way counts as inactive or inconclusive.

In assay [1] the target is Pyruvate kinase PKM (Homo sapiens) (UniProt P14618). Description: qHTS Assay for Activators of Human Muscle Pyruvate Kinase (AID 954; active means well fitted curve in the direction sought with a large enough effect, not every such curve was filed as active). The method, boiled down:
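PKM2, human, >95% pure, 0.1 nM; PEP 0.5 mM (Km), ADP 0.1 mM; 50 mM imidazole pH 7.2, 50 mM KCl, 0.01% Tween 20, 0.05% BSA; 1 h RT; luciferase luminescence readout.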

Assay [2] can be described thus: MultiTox-Fluor Cytotoxicity Assay - LYMP1-001 - Dead Cells (AID 946). The gist of the method: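 Seed 2500 LYMP1-001 cells/well, incubate 5 hr at 37 C; add compound, 16 hr at 37 C; add MultiTox-Fluor reagent, 60 min RT; read dead-cell fluorescence Ex/Em=485/520. Normalize to DMSO and 15 uM tetraoctylammonium bromide.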
Assay [3] in a line: Cell Viability - LYMP1-002 - Assay at 16 hr (AID 948). The gist of the method: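 LYMP1-002 human lymphoblastoid cells, 2500/well, were treated with compounds for 16 hr at 37 C in complete medium. Viability was read as intracellular ATP by CellTiter-Glo luminescence, and AC50 was derived from a Hill fit to concentration-response data.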
Assay [4] is described as follows: MultiTox-Fluor Cytotoxicity Assay - LYMP1-002 - Live Cells (AID 955).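 Further: cells exposed to compound for 16 hours.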 The gist of the method:
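After 16 h compound exposure at 37 C, live LYMP1-002 lymphoblastoid cells (2500/well) were quantified by cleavage of cell-permeant GF-AFC substrate, read at 405/510 nm after 60 min. Concentration-response fitted with Hill equation for AC50.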

Assay [5] is described as follows: MultiTox-Fluor Cytotoxicity Assay - LYMP1-002 - Dead Cells (AID 960). Further: nearly all actives have a fitted effect of over 60% in size. The method, boiled down: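 Dead-cell fluorescence (Ex/Em 485/520) after 16 h compound exposure at 37 C of LYMP1-002 lymphoblastoid cells in complete medium; AC50 by Hill equation, with data scaled between DMSO and 15 uM tetraoctylammonium bromide.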
A short description of assay [6]: MultiTox-Fluor Cytotoxicity Assay - LYMP1-003 - Dead Cells (AID 961). Further: nearly all actives have a fitted effect of over 70% in size. The gist of the method:
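LYMP1-003 lymphoblastoid, 2500 cells/well, 5 hr settle then 16 hr cpd at 37 C; MultiTox-Fluor reagent 60 min RT; Ex/Em 485/520 dead-cell signal; norm. DMSO = 0%, 15 uM tetraoctylammonium bromide = 100%; Hill AC50.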

Assay [7] in a line: MultiTox-Fluor Cytotoxicity Assay - LYMP1-003 - Live Cells (AID 962).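 Further: cells exposed to compound for 16 hours at 37 °C; cytotoxic hits lower the live-cell protease signal.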 The method, boiled down: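 Live-cell protease activity (GF-AFC substrate, 405/510 nm, 60 min at room temperature) after 16 h, 37 C compound exposure of human lymphoblastoid LYMP1-003 cells; concentration-response fitted to the Hill equation for AC50.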
Assay [8] in a line: Cell Viability - LYMP1-003 - Assay at 24 hr (AID 963). The method, boiled down:
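Concentration-response qHTS: ATP loss measured by CellTiter-Glo luminescence after 24 h compound exposure at 37 C. Cells were LYMP1-003 human lymphoblastoid, 2500 per well. AC50 derived via standard Hill equation modeling.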

A short description of assay [9]: Cell Viability - LYMP1-003 - Assay at 40 hr (AID 964). Further: series mostly up to about 92 µM; nearly all actives have a fitted effect of over 60% in size. The gist of the method: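 Viability is taken as cellular ATP, read by CellTiter-Glo luminescence after 40 h of compound exposure at 37 C. Cells: human lymphoblastoid line LYMP1-003 at 2500/well; AC50 values derived by Hill-equation fitting of concentration-response data.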
The nature of assay [10]: Cell Viability - LYMP2-003 (AID 965).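 Further: cells exposed to compounds for 24 h before reading; nearly all actives have a fitted effect of over 50% in size.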 The gist of the method:
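Human lymphoblastoid LYMP2-003 cells, 2500/well, exposed to compounds for 24 h at 37 C in complete medium. Viability read as intracellular ATP by CellTiter-Glo luminescence; AC50 from Hill-equation fits of qHTS concentration-response data.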

Assay [11] can be described thus: Cell Viability - LYMP2-004 (AID 966). Further: nearly all actives have a fitted effect of over 65% in size. The method, boiled down:
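AC50 values come from Hill modelling of concentration-dependent loss of intracellular ATP, measured by CellTiter-Glo luminescence. Human LYMP2-004 lymphoblastoid cells (2500/well) were exposed to compound for 24 h at 37 C.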

Assay [12] is described as follows: Cell Viability - LYMP2-005 (AID 967). Further: series mostly up to about 92 µM. The gist of the method:
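Human lymphoblastoid LYMP2-005 cells, 2,500 per well in complete medium, rested 5 h at 37C then compound-treated 24 h at 37C. Intracellular ATP read by CellTiter-Glo luminescence after 30 min at room temperature; AC50 from Hill-equation fits of concentration-response data.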

The nature of assay [13]: Cell Viability - LYMP2-015 (AID 971). Further: nearly all actives have a fitted effect of over 55% in size. Further: potency means the concentration at half of the fitted maximal effect. The gist of the method:
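Cytotoxicity readout: decrease in intracellular ATP (CellTiter-Glo luminescence) in 2500 LYMP2-015 lymphoblastoid cells/well after 24 h compound exposure at 37 C. Concentration-response data fitted with the standard Hill equation to give AC50.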

Assay [14] is described as follows: Cell Viability - LYMP2-009 (AID 968). Further: series mostly up to about 92 µM; nearly all actives have a fitted effect of over 55% in size.
Assay [15] in a line: Cell Viability - LYMP2-011 (AID 969). Further: nearly all actives have a fitted effect of over 60% in size. The method, boiled down: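 Cytotoxicity qHTS with ATP content as read-out: lymphoblastoid cells (2500/well) exposed to compound for 24 h at 37 C, then luciferase luminescence measured. Concentration-response data fitted with the standard Hill equation to give AC50.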
Assay [16] is described as follows: Cell Viability - LYMP2-013 (AID 970). Further: series mostly up to about 92 µM; nearly all actives have a fitted effect of over 55% in size. The gist of the method: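 qHTS cytotoxicity: ATP-dependent luminescence (CellTiter-Glo, 30 min room temperature) read after 24 h compound exposure at 37 C of 2500 LYMP2-013 lymphoblastoid cells per well. Concentration-response fitted with Hill equation to give AC50.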
The nature of assay [17]: Cell Viability - LYMP2-017 (AID 972). Further: series mostly up to about 92 µM; nearly all actives have a fitted effect of over 55% in size. The method, boiled down: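 CellTiter-Glo luminescence (cellular ATP, 30 min RT) measured cytotoxicity after 24 hr compound treatment at 37 C. Cells were a human lymphoblastoid line, LYMP2-017, plated at 2500/well and incubated 5 hr first; concentration-response fitted with Hill equation for AC50.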
Assay [18] can be described thus: Cell Viability - LYMP2-019 (AID 973). Further: nearly all actives have a fitted effect of over 55% in size. The method, boiled down:
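AC50 values come from Hill-equation fits of luminescent intracellular ATP (CellTiter-Glo, 30 min, room temperature) following 24 h compound exposure at 37 C. Cells: LYMP2-019 lymphoblastoid line, 2500 per well, in complete culture medium.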

Chain of Pyruvate kinase PKM (Homo sapiens) (P14618 whole entry, looked up): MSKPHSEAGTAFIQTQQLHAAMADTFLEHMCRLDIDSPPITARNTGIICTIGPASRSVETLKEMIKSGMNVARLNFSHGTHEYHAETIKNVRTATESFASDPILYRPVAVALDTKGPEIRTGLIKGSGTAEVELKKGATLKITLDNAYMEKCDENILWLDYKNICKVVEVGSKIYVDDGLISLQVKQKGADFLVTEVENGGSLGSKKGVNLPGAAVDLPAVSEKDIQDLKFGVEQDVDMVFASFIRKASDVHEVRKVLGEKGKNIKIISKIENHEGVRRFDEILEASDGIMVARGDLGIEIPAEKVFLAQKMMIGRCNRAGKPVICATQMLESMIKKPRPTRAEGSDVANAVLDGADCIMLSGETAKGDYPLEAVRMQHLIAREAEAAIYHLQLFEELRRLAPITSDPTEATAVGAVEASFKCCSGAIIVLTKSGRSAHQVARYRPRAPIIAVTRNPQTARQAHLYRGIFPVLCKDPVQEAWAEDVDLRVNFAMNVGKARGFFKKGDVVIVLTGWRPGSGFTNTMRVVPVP

As for `NC(N)=Nc1nc(CSCC/C(N)=N/S(N)(=O)=O)cs1`, the call in assay [1] was inactive.

On to `O=C(O)c1cc(O)c2c(c1)C(=O)c1cccc(O)c1C2=O`, for which the Potency result in assay [2], in assay [3], in [4], in [5], in assay [7] and in assay [8] was “inactive” each time. For the same compound, the Potency entry in [9], in assay [10] and in [11] was “inactive” each time. The outcome in [6] and in assay [12] was inactive. Further, the Potency in assay [13] was 50.1 µM (active).

Consider `CN(C)CCC(c1ccccc1)c1ccccn1` (stereo unspecified), for which the Potency result in assay [2], in [3], in assay [4], in [5], in assay [7] and in assay [8] was “inactive” throughout. For the same compound, the Potency entry in assay [9], in assay [10], in assay [11], in [14], in assay [15] and in assay [16] was “inactive” throughout. The Potency result in assay [13], in assay [17] and in [18] was “inactive” throughout. The outcome in [6] and in assay [12] was inactive.

Turning to `CCN(CC)C(=O)c1ccc(O)c(OC)c1`, the call in assay [1] was inactive.

On to `C[N+](C)(C)CCCCCC[N+](C)(C)C`, for which, in assay [1], the compound was called inactive.

Turning to `CC(=O)O[C@]1(C(C)=O)CC[C@H]2[C@@H]3C=C(Cl)C4=CC(=O)[C@@H]5C[C@@H]5[C@]4(C)[C@H]3CC[C@@]21C`, the Potency result in [3], in assay [4], in assay [5], in [7], in assay [8] and in [9] was “inactive” each time. Also, the Potency result in [10], in assay [14], in [15], in assay [16], in [13] and in [17] was “inactive” throughout. The Potency entry in assay [18] is “inactive”. Also, the outcome in assay [6] was inactive.

For the compound `CC(C)OC(=O)C(C)(C)Oc1ccc(C(=O)c2ccc(Cl)cc2)cc1`, the compound was classed as inactive in assay [1].

Take `COCCCCC(=NOCCN)c1ccc(C(F)(F)F)cc1`: in assay [1], the compound was called inactive.

In the case of `O=C(O)Cc1cccc2ccccc12`, the Potency result in assay [2], in assay [3], in [4], in assay [5], in assay [7] and in assay [8] was “inactive” throughout. Also, the Potency result in assay [9], in [10], in assay [11], in assay [14], in assay [15] and in assay [16] was “inactive” throughout. Moreover, the Potency result in assay [13], in assay [17] and in assay [18] was “inactive” in each case. Moreover, the compound was classed as inactive in assay [6] and in [12].

In the case of `CC(C)(C)c1ccc(C(O)CCCN2CCC(C(O)(c3ccccc3)c3ccccc3)CC2)cc1` (stereo unspecified), in [1], the result was inactive.

Consider `CC(=O)c1ccc(S(=O)(=O)NC(=O)NC2CCCCC2)cc1`, for which the Potency entry in assay [2], in assay [3], in assay [4], in [7], in assay [8] and in assay [9] was “inactive” in each case. Moreover, the Potency entry in assay [10], in [11], in assay [14], in assay [15], in [16] and in [13] was “inactive” in each case. Further, the Potency entry in [17] and in assay [18] was “inactive” throughout. Also, the result in assay [1], in assay [6] and in assay [12] was inactive.

Turning to `CCn1cc(C(=O)O)c(=O)c2ccc(C)nc21`, the Potency entry in assay [2], in assay [3], in assay [4], in assay [5], in assay [7] and in assay [8] was “inactive” each time. Moreover, the Potency result in assay [9], in assay [10], in [11], in assay [14], in assay [15] and in [16] was “inactive” each time. Moreover, the Potency result in assay [13], in assay [17] and in [18] was “inactive” throughout. Further, the compound was classed as inactive in assay [6] and in [12].

Regarding `O=C1NCC2(CCN(CCc3ccccc3)CC2)O1`, in [1], the result was inactive.

In the case of `O=C(O)CCc1nc(-c2ccccc2)c(-c2ccccc2)o1`, the compound was called inactive in assay [1].

In the case of `NCCS`, the call in [1] was inactive.

Consider `CCCCC1C(=O)N(c2ccccc2)N(c2ccccc2)C1=O`, for which the Potency entry in [2], in [3], in assay [4], in [5], in [7] and in [8] was “inactive” in each case. Besides, the Potency result in assay [9], in [10], in assay [11], in assay [14], in [15] and in assay [16] was “inactive” throughout. Also, the Potency entry in assay [13] and in assay [18] was “inactive” in each case. Besides, the outcome in assay [1], in assay [6] and in [12] was inactive.

In the case of `CC(=O)CCCCn1c(=O)c2c(ncn2C)n(C)c1=O`, the call in [1] was inactive.
